Measured values reported in PubChem BioAssay AID1159580 (chemical genetic matrix, 2015).
Hit rate of the full screen: of about 5,500 compounds, about 2,000 (36%) were called active. Another 18% or so got no clear call; they are omitted. No stated cut-off is given here; in the data, active means normalized growth mostly below about 0.91 (no sharp cut-off); inconclusive means no clear call, values can overlap the other calls; inactive means mostly above about 0.92. The list shows a part of the results.

Assay: chemical genetic growth profiling, strain panel (AID 1159580);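 further: tested at 20 µM; growth read once vehicle control cultures reached saturation at 30 °C; 1 = growth at the plate median or of vehicle wells; lower values mean less growth of the strain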
Conditions: growth OD

Measured: normalized growth

O=C(NC(=S)NCc1ccncc1)c1ccccc1
inactive: S. cerevisiae deletion strains, locus YAL013W, strain DEP1, active compounds read low 1.02 | S. cerevisiae deletion strains, locus YBR229C, strain ROT2, active compounds read low 1.01 | S. cerevisiae deletion strains, locus YDL101C, strain DUN1, active compounds read low 1.01 | S. cerevisiae deletion strains, locus YDR150W, strain NUM1, active compounds read low 0.983 | S. cerevisiae deletion strains, locus YEL061C, strain CIN8, active compounds read low 1 | S. cerevisiae deletion strains, locus YGR078C, strain PAC10, active compounds read low 1.01 | S. cerevisiae deletion strains, locus YHR030C, strain SLT2, active compounds read low 1.05 | S. cerevisiae deletion strains, locus YHR087W, strain rtc3, active compounds read low 1 | S. cerevisiae deletion strains, locus YJL187C, strain SWE1, active compounds read low 0.973 | S. cerevisiae deletion strains, locus YJR043C, strain POL32, active compounds read low 0.997 | S. cerevisiae deletion strains, locus YJR075W, strain HOC1, active compounds read low 1.03 | S. cerevisiae deletion strains, locus YKL190W, strain CNB1, active compounds read low 1.01 | S. cerevisiae deletion strains, locus YLR039C, strain RIC1, active compounds read low 0.928 | S. cerevisiae deletion strains, locus YLR058C, strain SHM2 (second series), active compounds read low 1 | S. cerevisiae deletion strains, locus YLR085C, strain ARP6, active compounds read low 0.969 | S. cerevisiae deletion strains, locus YLR262C, strain YPT6, active compounds read low 0.978 | S. cerevisiae deletion strains, locus YML094W, strain GIM5, active compounds read low 1.01 | S. cerevisiae deletion strains, locus YMR219W, strain ESC1, active compounds read low 1 | S. cerevisiae deletion strains, locus YMR263W, strain SAP30, active compounds read low 1 | S. cerevisiae deletion strains, locus YNL128W, strain TEP1, active compounds read low 1.01 | S. cerevisiae deletion strains, locus YNL153C, strain GIM3, active compounds read low 1 | S. cerevisiae deletion strains, locus YNL298W, strain CLA4 (second series), active compounds read low 1.04 | S. cerevisiae deletion strains, locus YNL322C, strain KRE1, active compounds read low 1 | S. cerevisiae deletion strains, locus YNR030W, strain Alg12, active compounds read low 1.02 | S. cerevisiae deletion strains, locus YPL055C, strain LGE1, active compounds read low 1 | S. cerevisiae deletion strains, locus YPL241C, strain CIN2, active compounds read low 1.02 | S. cerevisiae deletion strains, locus YPR135W, strain CTF4, active compounds read low 0.929 | S. cerevisiae strains, strain wild type, active compounds read low 1.01
